From PubChem
This is a sample that favours compounds with a hit; in the whole collection about 2.4% have one here.
MEKK3 PB1 HTS – raises or lowers MEK5 binding to the human MEKK3 PB1 domain; Q99759; bead-based flow cytometry, Alexa488-MEK5 binding to MEKK3; actives lie on both sides; 0 = blocked by unlabeled MEK5, 100 = vehicle; binding response (% of control), % at 10 µM; 290,000 tested, 1.4% active; AID 1529;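 active = binding response more than 3 SD above or below the average of its plate-row segment, actives on both sides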;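 also: Alexa488 bead fluorescence after subtracting the streptavidin-only scavenger bead signal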
Target sequence (Q99759 whole entry, looked up, the tested form may be a part): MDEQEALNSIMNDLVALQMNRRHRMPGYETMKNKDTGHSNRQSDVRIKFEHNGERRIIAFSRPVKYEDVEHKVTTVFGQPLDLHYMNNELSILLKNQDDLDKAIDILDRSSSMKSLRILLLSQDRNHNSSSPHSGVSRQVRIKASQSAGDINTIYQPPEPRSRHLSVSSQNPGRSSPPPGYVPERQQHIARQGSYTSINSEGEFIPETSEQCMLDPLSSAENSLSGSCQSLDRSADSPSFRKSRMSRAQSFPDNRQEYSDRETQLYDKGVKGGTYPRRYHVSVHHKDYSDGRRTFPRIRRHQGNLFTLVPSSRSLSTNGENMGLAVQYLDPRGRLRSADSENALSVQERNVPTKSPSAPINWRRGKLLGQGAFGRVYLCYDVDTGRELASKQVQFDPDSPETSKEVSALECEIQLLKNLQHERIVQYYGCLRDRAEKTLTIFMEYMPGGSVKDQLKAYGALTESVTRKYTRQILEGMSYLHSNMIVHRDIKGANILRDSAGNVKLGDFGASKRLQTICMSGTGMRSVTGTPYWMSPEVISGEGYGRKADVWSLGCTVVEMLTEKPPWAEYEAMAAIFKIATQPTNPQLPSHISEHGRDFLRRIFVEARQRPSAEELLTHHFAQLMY
Arbovirus anti – arbovirus infection inhibition. arbovirus infection cell-based antiviral screen. inhibition, % at 10 µM. 200,000 tested, 0.37% active; in the data active = inhibition above about 30%
MEKK2 mut-MEK5 – signal of MEK5 binding to mutant human MEKK2 PB1 domain; percent response, % at 10 µM; 290,000 tested, 0.35% active; bead flow cytometry, Alexa488-MEK5 binding to MEKK2 mutant; AID 1530; in the data active = percent response above about 24%, passing the limit was not always enough
Pf gametocyte – inhibitors of late stage P. falciparum gametocyte viability; P. falciparum stage V gametocytes, ATP luminescence, 24 h; inhibition, % at 10.9 µM; 150,000 tested, 0.065% active;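 active = inhibition above the mean plus 3 SD of compounds within the control limits, set per campaign, cut at about 38% in these data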;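 also: 0% = DMSO wells and 100% = medium only without gametocytes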
MEKK2wt PB1 HTS – raises or lowers MEK5 binding to wildtype human MEKK2 PB1 domain; binding response (% of control), % at 10 µM; 290,000 tested, 1.1% active; Q9Y2U5; bead flow cytometry, Alexa488-MEK5 binding to MEKK2 WT; actives lie on both sides; in the data active = binding response below about 67% or above about 130%
Numbers without * were called inactive; nt = no result given; [ ] = remark or other dose.

SMILES	MEKK3 PB1 HTS	Arbovirus anti	MEKK2 mut-MEK5	Pf gametocyte	MEKK2wt PB1 HTS
COC(=O)[C@H](Cc1ccccc1)NC(=O)O[C@@H]1C(=O)c2cc(OC)ccc2O[C@H]1c1ccc(OC)c(Br)c1	98.0	32.3*	-4.0	nt	97.0
O=C(CSc1n[nH]c(-c2ccccc2Cl)n1)NCc1cccc(C(=O)O)c1	99.0	6.6	-10.0	-1.9	92.0
COc1c(C)cc(S(=O)(=O)NCc2ccccn2)c(C)c1C	109.0	nt	1.0	nt	106.0
CCOC(=O)c1c(NC(=O)CN2C(=O)NC3(CCCCC3)C2=O)sc(C)c1-c1ccc(C)cc1	101.0	14.2	4.0	-8.0	105.0
CCc1nnc(N/N=C/c2cc(Br)c(O)cc2O)n1N	92.0	nt	1.0	2.8	91.0
COc1ccc2cc(-c3cc(C(=O)O)c4ccccc4n3)ccc2c1	102.0	34.2*	5.0	nt	105.0
CCOC(=O)c1cc(NC(=O)CC(C)(C)CC(=O)O)ccc1N1CCCCC1	96.0	nt	-7.0	12.6	99.0
CCN(CC)CCNC(=O)C(=O)NCC1OCCN1S(=O)(=O)c1ccc(Cl)cc1 (centres undefined)	102.0	nt	18.0	nt	142.0*
COc1ccccc1CNC(=O)C1CCN(Cc2nc(-c3ccc(Cl)cc3)oc2C)CC1	nt	nt	nt	-13.9	nt
CCCOc1ccc(N2C(=O)CC(NCc3ccc(S(N)(=O)=O)cc3)C2=O)cc1 (centres undefined)	99.0	-1.1	-7.0	nt	104.0
CC(CC(=O)Nc1cccnc1)c1ccccc1 (centres undefined)	102.0	3.0	1.0	-5.4	104.0
O=C(CSc1nnc(CNC(=O)c2cccc(C(F)(F)F)c2)o1)NC1CCCC1	98.0	nt	-5.0	nt	100.0
Cc1[nH]c2ccccc2c1/C=N/NC(=O)CNC(=O)c1cccs1	103.0	nt	6.0	-0.6	102.0
Cc1cccc2sc(N(CCN(C)C)C(=O)c3ccc4ccccc4c3)nc12	100.0	nt	18.0	nt	117.0
COc1ccc(S(=O)(=O)N2N=C(c3cccc(NS(C)(=O)=O)c3)CC2c2ccco2)cc1 (centres undefined)	100.0	nt	21.0	nt	14.0*
Cc1occc(=O)c1OC(=O)Nc1ccc(Cl)c(Cl)c1	91.0	4.8	-1.0	6.9	101.0
CCOc1ccccc1-c1c2cc(O)c(=O)cc-2oc2cc(O)c(O)cc12	137.0*	-8.1	51.0*	nt	166.0*
COC(=O)c1ccc(N2CCN(C)CC2)c(NC(=O)c2sc3ccccc3c2Cl)c1	111.0	nt	22.0	16.7	172.0*
CCC(C)(C)c1nnc(NC(=O)c2cccc([N+](=O)[O-])c2)s1	110.0	20.6	3.0	20.6	108.0
Cc1nn(C)cc1NC(=O)CC12CC3CC(CC(C3)C1)C2	141.0*	2.7	4.0	nt	109.0
O=C(C1CCC(CNS(=O)(=O)c2cccs2)CC1)N1CCN(c2ccc(F)cc2)CC1 (centres undefined)	77.0*[inhibitor]	nt	-20.0	nt	94.0
CCC1CCCCN1CCCNC(=O)c1ccc(/C=C2/Sc3ccccc3NC2=O)cc1 (centres undefined)	104.0	nt	15.0	nt	151.0*
COc1ccccc1S(=O)(=O)Cc1ccc(C(=O)NCCCN2CCN(c3ccc(F)cc3)CC2)o1	104.0	nt	10.0	nt	140.0*
N#Cc1ccccc1OCC(=O)OCC(=O)N1CCN(C(=O)c2ccco2)CC1	102.0	-1.1	-5.0	37.7	94.0
Cc1cc(C)n2nc(C(=O)OCC(=O)c3c[nH]c4ccccc34)nc2n1	98.0	-1.4	1.0	11.4	99.0
SMILES	MEKK3 PB1 HTS	Arbovirus anti	MEKK2 mut-MEK5	Pf gametocyte	MEKK2wt PB1 HTS
CCOc1ccc(N(CC(=O)Nc2ccc(C)cc2)S(=O)(=O)c2c(C)[nH]c(=O)[nH]c2=O)cc1	102.0	nt	5.0	4.1	104.0
COc1ccccc1NC(=O)CN1CCN(CC(=O)Nc2ccc(OC)c(OC)c2)CC1	107.0	nt	7.0	nt	111.0
COc1ccc(CN(C(=O)CSc2nnc(-c3ccc(F)cc3)o2)c2ccc(F)cc2)cc1	107.0	30.6*	6.0	nt	103.0
Cc1cccc(C)c1Nc1nnc(SC/C(O)=C(\C#N)c2nc3ccccc3[nH]2)s1	97.0	30.2*	-2.0	5.1	94.0
Cc1ccc(NC2c3ncccc3C(=O)N2C2CCCCC2)cc1C (centres undefined)	100.0	39.6*	6.0	0.9	98.0
O=C(N/N=C/c1ccc(OC(=O)c2ccc(Br)cc2)cc1)c1ccncc1	66.0*[inhibitor]	nt	-41.0	nt	61.0*[inhibitor]
O=C(CSc1cc(Cl)ccc1Cl)NCCCn1ccnc1	105.0	nt	26.0*	nt	125.0
Cn1ncc(Br)c1NC(=O)CSc1ccc(Cl)cc1	97.0	nt	-1.0	-0.3	95.0
